Among the data in PubChem BioAssay (NCATS) are Potency and viability values, retold here.

Inconclusive results are not listed. A number with no mark means an inactive call. The source made the active and inactive calls. Calls come from the whole dose curve; as a rule, active = well fitted cell-killing curve with a large enough effect; inconclusive = small, poorly fitted or top-dose-only effect, or effect the other way; inactive = no such curve, though single readings can be large or run the other way.

The nature of experiment [1]: Quantitative High-Throughput drug screen in 47 multiple myeloma cell lines against the NCATS MIPE library collection: SKMM1_PLB cell viability assay (AID 1919863). Note: nearly all actives have a fitted effect of over 35% in size. The following applies: SKMM1 myeloma viability, CellTiter-Glo ATP, 48 h; viability: active compounds read low. In a few lines: (§1)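 Readout: median RLU from CellTiter-Glo after 5 min at room temperature. Preceding step was 48 h drug treatment of 500 cells/well at 37 °C, 5% CO2, with DMSO-only and media-only control wells.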

Experiment [2] can be described thus: Quantitative High-Throughput drug screen in 47 multiple myeloma cell lines against the NCATS MIPE library collection: U266_ATCC cell viability assay (AID 1919864). Note: nearly all actives have a fitted effect of over 35% in size. The gist of the method:
as §1

Experiment [3] can be described thus: Quantitative High-Throughput drug screen in 47 multiple myeloma cell lines against the NCATS MIPE library collection: XG6_PLB cell viability assay (AID 1919865). Note: nearly all actives have a fitted effect of over 40% in size. In a few lines:
as §1

A short description of experiment [4]: Quantitative High-Throughput drug screen in 47 multiple myeloma cell lines against the NCATS MIPE library collection: XG1_PLB cell viability assay (AID 1919866). Note: nearly all actives have a fitted effect of over 35% in size. In a few lines: as §1
Experiment [5] is described as follows: Quantitative High-Throughput drug screen in 47 multiple myeloma cell lines against the NCATS MIPE library collection: UTMC2_PLB cell viability assay (AID 1919868). Note: nearly all actives have a fitted effect of over 55% in size. The following applies: CellTiter-Glo ATP luminescence, 48 h; viability (% of DMSO control): at 45.8 µM (top of the series). The gist of the method:
as §1

Experiment [6] in a line: Quantitative High-Throughput drug screen in 47 multiple myeloma cell lines against the NCATS MIPE library collection: PE2_PLB cell viability assay (AID 1919869). Note: nearly all actives have a fitted effect of over 35% in size. In a few lines:
as §1

A short description of experiment [7]: Quantitative High-Throughput drug screen in 47 multiple myeloma cell lines against the NCATS MIPE library collection: PCM6_Riken cell viability assay (AID 1919870). Note: nearly all actives have a fitted effect of over 30% in size. The gist of the method:
as §1

Experiment [8] can be described thus: Quantitative High-Throughput drug screen in 47 multiple myeloma cell lines against the NCATS MIPE library collection: RPMI8226_ATCC cell viability assay (AID 1919871). Note: nearly all actives have a fitted effect of over 30% in size. In a few lines:
as §1

A short description of experiment [9]: Quantitative High-Throughput drug screen in 47 multiple myeloma cell lines against the NCATS MIPE library collection: OPM2_DSMZ cell viability assay (AID 1919872). Note: nearly all actives have a fitted effect of over 30% in size. The gist of the method:
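CellTiter-Glo ATP luminescence gave viability after 48 h compound treatment at 37C of 500 multiple myeloma cells per well. Normalisation used DMSO-only wells as 100% and media-only wells as 0% viability; primary qHTS of approved and investigational drugs.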

The nature of experiment [10]: Quantitative High-Throughput drug screen in 47 multiple myeloma cell lines against the NCATS MIPE library collection: VP6_DJ cell viability assay (AID 1919867). Note: nearly all actives have a fitted effect of over 40% in size. The gist of the method: as §1
Potency is the fitted concentration of half-maximal effect.

With `C[C@@H]1O[C@@H](O[C@H]2CC[C@@]3(C)[C@H](CC[C@@H]4[C@H]3C[C@@H](O)[C@]3(C)[C@@H](C5=CC(=O)OC5)CC[C@]43O)C2)C[C@H](O)[C@@H]1O[C@H]1C[C@H](O)[C@H](O[C@H]2C[C@H](O)[C@@H](O)[C@@H](C)O2)[C@H](C)O1` (stereo in doubt), the Potency is 0.303 µM (active) in experiment [1]; 0.121 µM (active) in experiment [2]; 0.152 µM (active) in experiment [3]; 0.0605 µM (active) in experiment [4]; 0.0959 µM (active) in experiment [5]; 0.215 µM (active) in experiment [6]. Further, the Potency in [7] is 0.108 µM (active); in experiment [8], 0.215 µM (active); in [9] it was 0.121 µM (active).
`O=c1[nH]nc(OCCCc2ccc(Cl)cc2)c(NCc2cccnc2)c1Br`: the Potency in experiment [1] is 18.7 µM (active); in experiment [2] it was 7.43 µM (active); in [3], 2.96 µM (active); in experiment [4], 9.35 µM (active); in experiment [6], 9.35 µM (active); in experiment [7], 4.69 µM (active). In addition, in [8], the Potency is 20.9 µM (active).
`CCCCN(CCCC)CC(O)c1cc(Cl)cc2c1-c1ccc(Cl)cc1C2=Cc1ccc(Cl)cc1` (centres undefined): the Potency in experiment [1] was 33.2 µM (active); in [3], 26.4 µM (active); in experiment [4], 23.5 µM (active); in experiment [10] it was 23.5 µM (active); in experiment [6], 20.9 µM (active). For the same compound, the Potency result in [2] was “inactive”.
In the case of `COc1c(C)c2c(c(O)c1CC=C(C)CCC(=O)O)C(=O)OC2`, the Potency in [1] was 5.26 µM (active); in [2], 8.33 µM (active); in experiment [3], 3.32 µM (active); in [10], 5.9 µM (active); in [6], 3.32 µM (active); in [8], 7.43 µM (active). In [9], the Potency is 11.8 µM (active). Further, in experiment [7], the Potency result is “inactive”.
Regarding `CC(O)=C(C#N)C(=O)Nc1ccc(C(F)(F)F)cc1`, the Potency is 18.7 µM (active) in experiment [1]; 23.5 µM (active) in [2]; 18.7 µM (active) in [3]; 16.6 µM (active) in [4]; 33.2 µM (active) in experiment [5]; 20.9 µM (active) in experiment [7]. The Potency in experiment [8] was 6.62 µM (active). The Potency entry in experiment [9] is “inactive”.
Consider `CCC=CC[C@H]1C(=O)CC[C@@H]1CC(=O)OC`, for which the viability in [1] was 144%. Besides, the Potency result in experiment [2], in experiment [3], in [4] and in [7] was “inactive” throughout.
For `CN(C)CCOc1ccc(-c2nc(-c3ccc4c(c3)CCC4=NO)c(-c3ccncc3)[nH]2)cc1`, the Potency in [1] is 20.9 µM (active); in experiment [2] it was 26.4 µM (active); in experiment [3], 16.6 µM (active); in experiment [4], 18.7 µM (active); in experiment [6], 16.6 µM (active); in [7] it was 10.5 µM (active). For the same compound, in experiment [9], the Potency is 16.6 µM (active).
In the case of `CC1(C)C(N(O)C(=O)Nc2ccc(Cl)cc2)N(c2ccc(Cl)cc2)C(=O)N1CC(=O)NN=CC=Cc1ccc([N+](=O)[O-])o1` (centres undefined), the Potency in [1] is 13.2 µM (active); in experiment [2], 10.5 µM (active); in experiment [3] it was 10.5 µM (active); in [4], 8.33 µM (active); in experiment [10], 8.33 µM (active); in experiment [5] it was 13.2 µM (active). Further, the Potency was 6.62 µM (active) in experiment [6], 11.8 µM (active) in experiment [8] and 18.7 µM (active) in [9].
For `CN1CCN(c2cccc(Nc3nc4c(-c5ccc(S(C)(=O)=O)cc5)cccn4n3)c2)CC1`, the Potency is 18.7 µM (active) in experiment [1]; 3.32 µM (active) in [2]; 0.833 µM (active) in experiment [3]; 0.372 µM (active) in [4]; 0.743 µM (active) in [10]; 1.05 µM (active) in experiment [6]. The Potency in [7] was 7.43 µM (active); in experiment [8], 9.35 µM (active).
For `O=C(O)CCC=CCC[C@@H]1[C@H](N2CCCCC2)[C@@H](O)C[C@@H]1OCc1ccc(-c2ccccc2)cc1`, in [1], the viability was 114%. Also, the Potency entry in [2], in [3], in experiment [4], in experiment [5], in [6] and in [8] was “inactive” throughout. The Potency result in experiment [9] is “inactive”.
For the compound `CCN(CCO)CCCOc1ccc2c(Nc3cc(CC(=O)Nc4cccc(F)c4)[nH]n3)ncnc2c1`, the viability in experiment [1] was 116%. Further, the Potency result in experiment [2], in experiment [10], in [8] and in experiment [9] was “inactive” each time. In addition, the Potency in experiment [3] is 16.6 µM (active); in experiment [5], 0.0743 µM (active).
As to `Cc1cc(-c2ncc(CC(=O)Nc3ccc(-c4cnccn4)cn3)cc2C)ccn1`, in [1], the viability was 117%. The Potency was 20.9 µM (active) in experiment [2]; 14.8 µM (active) in experiment [3]; 16.6 µM (active) in experiment [4]; 18.7 µM (active) in experiment [10]; 18.7 µM (active) in [6].
For `Cc1cnc(-c2cc(N3CCN(C(=O)CCS(C)(=O)=O)CC3)ncc2Cl)c(C)c1`, the viability in [1] was 114%. Besides, the Potency entry in experiment [2], in experiment [7] and in experiment [8] was “inactive” in each case. Further, the Potency in experiment [3] is 14.8 µM (active); in [4], 16.6 µM (active).
For `Cc1cccc(-c2[nH]c(C(C)(C)C)nc2-c2ccc3c(c2)OCO3)n1`, the Potency in experiment [1] was 20.9 µM (active); in experiment [2], 16.6 µM (active); in [3] it was 2.96 µM (active); in [4] it was 1.05 µM (active); in experiment [10], 0.743 µM (active); in experiment [5], 0.743 µM (active). In addition, the Potency in [6] was 1.18 µM (active); in [8] it was 16.6 µM (active).
Take `CC(NCCc1ccc(O)cc1)C(O)c1ccc(O)cc1` (centres undefined): the viability in experiment [1] is 131%. Also, the Potency entry in experiment [2], in experiment [3], in experiment [4], in [6], in [7] and in experiment [9] was “inactive” throughout.
